Some test systems named below: RPMI-8226 leukemia; OVCAR-8 ovarian; OVCAR-5 ovarian; OVCAR-4 ovarian; SK-OV-3 ovarian; IGROV1 ovarian; OVCAR-3 ovarian; HS 578T breast; NCI/ADR-RES ovarian.
What all share (experiment): NCI-60 one-dose screen, 48 h (100 = growth as untreated, 0 = no growth, -100 = all killed)
What all share (settings): 10 µM

Compounds without any hit were thinned out: in the full panel of roughly 83,000, 20% have a hit.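 48-hour exposure, single concentration, 96-well plates; percent growth endpoint where 0 means no net growth. Active: below 10.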 Values without a mark were called inactive. Active and inactive are the calls of the source.

Take `Clc1ccc(/C=N/Nc2ncnc3sc4c(c23)CCN(Cc2ccccc2)C4)cc1`: the growth is 14% with RPMI-8226 leukemia; -56.2% (active) with OVCAR-8 ovarian; -18.8% (active) with OVCAR-5 ovarian; -75.9% (active) with OVCAR-4 ovarian; 30.3% with SK-OV-3 ovarian; 34.4% in the experiment on IGROV1 ovarian. Further, the growth in the experiment on OVCAR-3 ovarian is -79.9% (active); in the experiment on HS 578T breast, -11% (active); with NCI/ADR-RES ovarian, -55.2% (active).

Consider `COc1cccc(-c2nn(-c3ccccc3)cc2-c2ccnc(NCCCNC(=O)Nc3ccc(F)cc3)c2)c1`, for which the growth in the experiment on RPMI-8226 leukemia is -27.4% (active); with OVCAR-8 ovarian, 11.1%; in the experiment on OVCAR-5 ovarian, 27.1%; in the experiment with OVCAR-4 ovarian it was 22.8%; in the experiment with SK-OV-3 ovarian it was 3.71% (active); in the experiment on IGROV1 ovarian, 15.8%. Moreover, the growth in the experiment on OVCAR-3 ovarian was 28.4%; in the experiment on HS 578T breast, -3.48% (active).

As for `O=c1[nH]n(C(=S)N/N=C/c2ccc(F)cc2)c(=O)c2ccccc12`, the growth is -22.5% (active) with RPMI-8226 leukemia; 36.4% with OVCAR-8 ovarian; 91.2% with OVCAR-5 ovarian; 82% with OVCAR-4 ovarian; 102% in the experiment on SK-OV-3 ovarian; 90.5% with IGROV1 ovarian. In addition, the growth with OVCAR-3 ovarian is 32.5%; in the experiment with HS 578T breast it was 91.6%; with NCI/ADR-RES ovarian, 31.1%.

Consider `O=C(Nc1nc2ccc([N+](=O)[O-])cc2s1)Nc1cc(Cl)ccc1I`, for which the growth is -40.9% (active) in the experiment with RPMI-8226 leukemia; -13.6% (active) with OVCAR-8 ovarian; 15.1% in the experiment on OVCAR-5 ovarian; 0.91% (active) in the experiment with OVCAR-4 ovarian; -9.56% (active) in the experiment with SK-OV-3 ovarian; 13.8% in the experiment on IGROV1 ovarian. The growth in the experiment on OVCAR-3 ovarian was -21.2% (active); in the experiment with HS 578T breast, -21.5% (active).

Take `O=C1Nc2ccc(F)cc2/C1=C/c1cccc(OCc2ccccc2)c1`: the growth was -28.1% (active) in the experiment with RPMI-8226 leukemia; 24.6% in the experiment on OVCAR-8 ovarian; 66% with OVCAR-5 ovarian; 36.4% in the experiment on OVCAR-4 ovarian; 66.7% in the experiment with SK-OV-3 ovarian; 36.6% with IGROV1 ovarian. The growth is 7.98% (active) in the experiment on OVCAR-3 ovarian and 32.3% in the experiment with HS 578T breast.

Regarding `CCN1CCN(c2ccc(NC(=O)Nc3ccc4c(c3F)CCN4c3ccnc(C(=O)NC)c3)cc2C(F)(F)F)CC1`, the growth with RPMI-8226 leukemia is -40.2% (active); with OVCAR-8 ovarian, -75.4% (active); in the experiment with OVCAR-5 ovarian, 57.5%; with OVCAR-4 ovarian, -89.6% (active); in the experiment with SK-OV-3 ovarian, 103%; in the experiment with IGROV1 ovarian, 113%. Also, the figures for the growth with OVCAR-3 ovarian, in the experiment on HS 578T breast and with NCI/ADR-RES ovarian were -85.6% (active), 68.3% and -67.6% (active), respectively.

Regarding `O=C(Nc1cc(Cl)cc(Cl)c1)Nc1cc(Cl)cc(Cl)c1`, the growth with RPMI-8226 leukemia is -42.4% (active); with OVCAR-8 ovarian, 0.191% (active); in the experiment with OVCAR-5 ovarian, 1.87% (active); in the experiment on OVCAR-4 ovarian, 10.8%; in the experiment on SK-OV-3 ovarian it was -15.8% (active); with IGROV1 ovarian, 7.38% (active). Further, the growth in the experiment on OVCAR-3 ovarian is -31.5% (active); in the experiment with HS 578T breast it was -19.3% (active); with NCI/ADR-RES ovarian, -24.1% (active).

For the compound `CC(=O)Nc1ccc(-n2cnc3cc(-c4ccc(O)cc4)ccc32)cc1C`, the growth is 42.7% with RPMI-8226 leukemia; 58% with OVCAR-8 ovarian; 72.7% in the experiment with OVCAR-5 ovarian; 70.2% in the experiment on OVCAR-4 ovarian; 78.8% in the experiment on SK-OV-3 ovarian; 80.2% in the experiment on IGROV1 ovarian. Also, the growth with OVCAR-3 ovarian is 80.3%; in the experiment with HS 578T breast it was 64.6%; in the experiment on NCI/ADR-RES ovarian, 29.4%.

As to `O=C(c1ccc(O)cc1)C1[C@H](c2ccccc2Br)[C@@H](c2ccccc2)NC12C(=O)Nc1ccc(Br)cc12` (stereo partly drawn), the growth in the experiment on RPMI-8226 leukemia is 24.6%; in the experiment on OVCAR-8 ovarian, 48.6%; with OVCAR-5 ovarian it was 64.1%; in the experiment on OVCAR-4 ovarian it was 51.4%; with SK-OV-3 ovarian, 65.2%; with IGROV1 ovarian, 18.4%. Also, the growth with OVCAR-3 ovarian is 7.23% (active); in the experiment on HS 578T breast, 58.5%; with NCI/ADR-RES ovarian, 64.9%.

As for `O=C(Nc1ccncc1)c1ccc(-n2c(=O)[nH]c3ccccc3c2=O)cc1`, the growth is 100% in the experiment on RPMI-8226 leukemia; 96% in the experiment with OVCAR-8 ovarian; 100% in the experiment with OVCAR-5 ovarian; 93.3% in the experiment on OVCAR-4 ovarian; 99.3% in the experiment on SK-OV-3 ovarian; 107% with IGROV1 ovarian. The results for the growth in the experiment on OVCAR-3 ovarian, with HS 578T breast and with NCI/ADR-RES ovarian were 113%, 92.4% and 103%, respectively.

With `Nc1nc(-c2ccccc2)cc(-c2cc3ccccc3nc2Cl)n1`, the growth is 19.2% with RPMI-8226 leukemia; 83.9% in the experiment with OVCAR-8 ovarian; 97.8% with OVCAR-5 ovarian; 96% with OVCAR-4 ovarian; 99.2% in the experiment with SK-OV-3 ovarian; 97.9% with IGROV1 ovarian. Besides, the growth is 67.7% with OVCAR-3 ovarian, 82.8% in the experiment on HS 578T breast and 80.7% in the experiment with NCI/ADR-RES ovarian.

As for `C=CC(=O)Nc1ccc(C(=O)/C=C/c2ccc(N(C)CCF)cc2)c(O)c1`, the growth was 3.47% (active) in the experiment on RPMI-8226 leukemia; -45.8% (active) in the experiment with OVCAR-8 ovarian; -49.3% (active) in the experiment with OVCAR-5 ovarian; 19.8% with OVCAR-4 ovarian; 3.61% (active) with SK-OV-3 ovarian; -53.5% (active) in the experiment with IGROV1 ovarian. The growth was -69% (active) in the experiment on OVCAR-3 ovarian, 19.7% with HS 578T breast and 0.782% (active) in the experiment on NCI/ADR-RES ovarian.

`CN1CCc2c(sc3ncnc(N/N=C/c4cn(-c5ccccc5)nc4-c4ccc(Br)cc4)c23)C1`: the growth in the experiment on RPMI-8226 leukemia is 35.8%; in the experiment with OVCAR-8 ovarian it was 4.42% (active); in the experiment with OVCAR-5 ovarian, 48.5%; with OVCAR-4 ovarian, 51.4%; in the experiment with SK-OV-3 ovarian, 107%; in the experiment with IGROV1 ovarian, 56.7%. Moreover, the growth was 4.8% (active) with OVCAR-3 ovarian, 70.1% with HS 578T breast and 8.08% (active) in the experiment with NCI/ADR-RES ovarian.

Regarding `Cc1ccc(C(C)C)cc1NC(=O)c1ccccc1N(C)C`, the growth with RPMI-8226 leukemia was 72.6%; in the experiment with OVCAR-8 ovarian, 101%; in the experiment with OVCAR-5 ovarian, 86.6%; in the experiment on OVCAR-4 ovarian, 90%; with SK-OV-3 ovarian, 93.7%; in the experiment on IGROV1 ovarian, 88.6%. Moreover, the values for the growth in the experiment on OVCAR-3 ovarian, in the experiment on HS 578T breast and in the experiment with NCI/ADR-RES ovarian were 103%, 110% and 74.6%, respectively.

The values above are taken from PubChem BioAssay (NCI).
